According to PubChem BioAssay (NCATS):
Inconclusive results are not listed. Calls of active or inactive are those of the source. Calls follow the shape of the dose curve; as a rule, active = well fitted inhibition curve with a large enough effect; inconclusive = small, poorly fitted or top-dose-only effect; inactive = flat fitted curve, though single readings scatter.

Experiments:
Experiment in all cases: qHTS profiling for inhibitors of Plasmodium falciparum proliferation (AID 504749); also: nearly all actives have a fitted effect of over 60% in size
Details in all cases: P. falciparum in erythrocytes, SYBR Green DNA, 72 h; series mostly up to 28.7 µM
[1] = system: CP247
Summary of the method: (§1)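 Three-day growth assay of blood-stage parasites in erythrocytes (0.3% parasitemia, 2.5% hematocrit) at 37 C, 5% CO2, quantified by SYBR Green DNA staining after overnight detergent lysis.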

[2] = system: CP250
Summary of the method: as §1

[3] = system: CP252
Summary of the method: as §1

[4] = system: CP256
Summary of the method: as §1

[5] = system: CP262
Summary of the method: as §1

[6] = system: CP265
Summary of the method: as §1

[7] = system: CP266
Summary of the method: as §1

[8] = system: CP268
Summary of the method: as §1

[9] = system: CP269
Summary of the method: as §1

[10] = system: CP260
Summary of the method: as §1

Measured: Potency
Potency is read from the fitted curve at half-maximal effect.

CCCCCCCCCCCCCCCCCCOC[C@H](COP(=O)([O-])OCC[N+](C)(C)C)OC
not listed: [10]
inactive: all other assays above

CCCCCCCCCCCCCCC[C@H](O)[C@H](N)CO
inactive: all assays above

c1ccc(C2CN3CCSC3=N2)cc1 (configuration not stated)
inactive: [5]
active: [10] 10 µM | [6] 4.47 µM

CC(C)NC[C@H](O)COc1ccc(CC(N)=O)cc1
not listed: [7]
inactive: all other assays above

CC(O)C(O)[C@H]1CNc2nc(N)[nH]c(=O)c2N1 (some centres not stated)
inactive: all assays above

CN1C2CCC1CC(OC(c1ccccc1)c1ccccc1)C2 (configuration not stated)
inactive: [6]
